Only some compounds are listed: those with a hit (about 19% of all), similar ones and a draw of the others.
DT40 TDP1 CPT – growth inhibition of DT40 Tdp1-/-;hTDP1 cells with camptothecin (screen for TDP1 inhibitors). chicken DT40 Tdp1-/-;hTDP1 cells + 20 nM CPT, ATP luminescence, 48 h. 420,000 tested, 12% active. AID 686979. Potency, µM (doses to about 46.2 µM), usual class: inhibitors; note: nearly all actives have a fitted effect of over 55% in size
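Chicken DT40 Tdp1-/- cells complemented with human TDP1, 400 cells/well, exposed to compounds plus 20 nM camptothecin for at least 48 h at 37 C; viability read as ATP content by CellTiter-Glo luminescence.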
HepG2 viability – HepG2 cytotoxicity, counter-screen for TGF-b inhibitors | 410,000 tested, 0.76% active | HepG2 CAGA-GFP viability, ATP luminescence, 18 h | Potency, µM (highest dose often 46.1 µM), hits mostly cytotoxic
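CellTiter-Glo luminescence gave cytotoxicity after 18 hours at 37 degrees C. The cells were HepG2 CAGA-GFP in 1% FBS DMEM, stimulated with 500 pg/mL TGF-beta after compound addition. %Activity was normalised to no-cell wells (complete cell-killing) and DMSO (no toxicity), and curves were fitted and classified.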
TDP1 block – inhibitors of human tyrosyl-DNA phosphodiesterase TDP1 | Q9NUW8 | Potency, µM (highest dose often 130 µM), usual class: inhibitors | 350,000 tested, 0.28% active | recombinant TDP1, AlphaScreen DNA substrate cleavage; note: nearly all actives have a fitted effect of over 40% in size
Target sequence (Q9NUW8 whole entry, looked up): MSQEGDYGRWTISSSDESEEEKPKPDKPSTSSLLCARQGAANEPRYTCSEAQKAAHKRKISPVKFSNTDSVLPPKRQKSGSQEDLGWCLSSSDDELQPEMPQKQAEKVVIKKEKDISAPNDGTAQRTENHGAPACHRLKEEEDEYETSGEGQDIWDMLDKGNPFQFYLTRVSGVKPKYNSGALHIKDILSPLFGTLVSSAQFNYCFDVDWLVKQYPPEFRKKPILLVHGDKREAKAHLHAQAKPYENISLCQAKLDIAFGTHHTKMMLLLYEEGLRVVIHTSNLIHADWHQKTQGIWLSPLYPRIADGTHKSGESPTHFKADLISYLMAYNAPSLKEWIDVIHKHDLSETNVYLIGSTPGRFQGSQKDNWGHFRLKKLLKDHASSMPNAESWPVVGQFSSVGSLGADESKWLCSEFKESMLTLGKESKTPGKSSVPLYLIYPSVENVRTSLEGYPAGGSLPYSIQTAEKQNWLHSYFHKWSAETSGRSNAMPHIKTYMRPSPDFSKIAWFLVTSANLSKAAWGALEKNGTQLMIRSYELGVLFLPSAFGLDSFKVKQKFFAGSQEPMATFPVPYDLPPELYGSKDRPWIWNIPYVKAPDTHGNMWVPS
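AlphaScreen read-out: signal falls as enzyme removes the 3' tyrosine-FITC from a 5'-biotinylated DNA oligo (15 nM, 5 min, RT). Enzyme was E. coli-made recombinant Tdp1 at 1 nM, exposed to compound for 15 min beforehand; beads 10 ug/ml, 10 min.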
TGFb inhibitor – inhibitors of TGF-b signaling; AID 588855; HepG2 CAGA-GFP TGF-b/SMAD3 reporter, GFP fluorescence, 18 h; TGF-beta stimulated, 500 pg/mL final; Potency, µM (titrated, usually from 46.1 µM), hits mostly inhibitors; 410,000 tested, 1.2% active; note: nearly all actives have a fitted effect of over 65% in size
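HEPG2 CAGA-GFP reporter cells (1000/well, DMEM with 1% FBS) received compounds, then recombinant TGF-beta at 500 pg/mL final for 18 hours at 37 degrees C. Per-cell GFP summed per well was normalised to unstimulated and stimulated DMSO controls before curve fitting.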
DT40 TDP1 no CPT – qHTS for Inhibitors of human tyrosyl-DNA phosphodiesterase 1 (TDP1): qHTS in cells in absence of CPT; 420,000 tested, 15% active; Potency, µM (highest dose often 46.2 µM), most hits filed as inhibitors; DT40 Tdp1-/- hTDP1 cells, no CPT, ATP luminescence, 48 h; note: nearly all actives have a fitted effect of over 55% in size
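A cellular qHTS used chicken DT40 cells lacking endogenous Tdp1 but carrying stably transfected human TDP1. Compounds were applied without camptothecin, and cell growth kinetics were judged by ATP-dependent luminescence after ≥48 hr.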
IL-1B inflam inh – inhibitors of inflammasome signaling (IL-1 beta secretion). THP-1 LPS/ATP IL-1B secretion, AlphaLISA, 16 h; hits give low values. activity change, % at 57.5 µM. 360,000 tested, 4.7% active; in the data active = activity change below about -50%; inconclusive = mostly about -30% to -49%
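Secreted IL-1B measured by AlphaLISA bead assay after 16 h compound exposure of THP-1 cells; compounds (final up to 57.5 uM) added 1 h before LPS (250 ng/mL) and ATP (1.25 mM) stimulation; lower signal means less secretion.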
Numbers stand for hits; n = inactive; u = inconclusive; x = no result given; [ ] = dose if it differs, or a comment. Unless noted, calls come from the whole dose curve; as a rule, active = well fitted curve in the direction sought with a large enough effect; inconclusive = small, poorly fitted or top-dose-only effect, or another doubt; inactive = no such curve, though single readings can be large; an effect the other way counts as inactive or inconclusive.

SMILES	DT40 TDP1 CPT	HepG2 viability	TDP1 block	TGFb inhibitor	DT40 TDP1 no CPT	IL-1B inflam inh
Cc1cccc(NC(=S)N(CCN(C)C)Cc2cc3cccc(C)c3[nH]c2=O)c1	u	n	n	n	6.5µM	u
O=C(c1cc2cc([N+](=O)[O-])ccc2oc1=O)n1cccn1	n	n	n	n	u	u
COC(=O)C1=C(C)N(Cc2ccccc2)[C@]23O[C@](C(=O)OC)(C(=O)N2C1c1ccccc1)C1C(=O)N(C)C(=O)C13 (some centres undefined)	x	x	n[21 µM]	x	x	x
CCOC(=O)c1ccc(Nc2cc(C)nc(N3CCOCC3)n2)cc1	n	n	n	n	u	n
O=C(NCCOc1ccc(Cl)cc1)c1cccc(S(=O)(=O)N2CCCC2)c1	u	n	n	n	u	n
CSc1nc(N(C)NC(=O)c2ccc(F)cc2)c2ccccc2n1	0.58µM	n	n	u	0.73µM	n
N=c1n(CCN2CCCCC2)c2ccccc2n1CC(O)c1ccc(Cl)c(Cl)c1 (centres undefined)	3.7µM	11µM	n	u	8.2µM	-68
COc1cc(N=c2ssnc2Cl)c(OC)cc1Cl	2.6µM	n	n	u	2.6µM	-88
O=c1c2cn[nH]c2nc(SCc2cccc(Br)c2)n1-c1ccc(Cl)cc1	u	n	n	n	u	x
COc1ccc(CNC(=O)CCC2N=C3c4ccccc4N=C(SCc4cccc(F)c4)N3C2=O)cc1 (centres undefined)	u	n	n	u	u	x
O=c1[nH]cc(N(CCO)CCO)c(=O)[nH]1	n	n	x	n	n	n
CC(=O)Nc1cc2c(cc1[N+](=O)[O-])-c1ccccc1C2=NO	u	n	x	n	n	n
CCN(CC)C(=O)c1nn(-c2ccc(OC)cc2)c(=O)c2c(N)scc12	x	x	n	x	x	x
CC(C)[C@H](NC(N)=O)C(=O)Nc1ccc(Oc2ccccc2)cc1	n	n	n	n	n	x
COc1ccc2c(c1)c1c(c(=O)n(-c3cccc(C)c3)c(=O)n1CC(=O)N1CCCC1)n2C	u	n	n	n	u	x
COc1ccc(N/N=C(/C(N)=O)C2=NC(C)(C)Cc3ccccc32)cc1	16µM	n	n	n	16µM	n
CCC(=O)N1N=C(c2ccc(NS(=O)(=O)CC)cc2)CC1c1ccc(C)cc1 (centres undefined)	u	n	n	n	u	n
CC1(C)Cc2c(sc3c2C2=NCCN2C=N3)CS1	n	n	n	n	16µM	n
CC(=O)Nc1nc(C)c(-c2nc3ccc([N+](=O)[O-])cc3[nH]2)s1	n	n	x	n	n	n
Cc1c(C(=O)NC(C)(C)C)sc2ncnc(NCCN(C)C)c12	n[9.04 µM]	x	x	x	n	x
CCOC(=O)C1(C)NC(c2ccccc2F)C2C(=O)N(c3cccc(C(C)=O)c3)C(=O)C21 (centres undefined)	23µM	n	n	n	18µM	n
O=C(N/N=C/c1cccs1)c1c[nH]c2ccccc12	u	n	n	n	11.6µM	n
CCc1ccc(NC(=O)C2CCCN(S(=O)(=O)c3ccc(F)cc3)C2)cc1 (centres undefined)	8.2µM	n	n	u	7.3µM	x
CCc1ccc(CN(C)C(=O)c2cccc(S(=O)(=O)Nc3ccccc3OC)c2)cc1	u	n	n	u	u	n
COc1ccc(-c2cn(-c3ccc(C)cc3C)c(=S)[nH]2)cc1OC	u	n	x	n	21µM	n
COc1ccccc1N(CN1CCCC1=O)C(=O)c1c(F)cccc1Cl	20.6µM	n	n	n	10.3µM	n
CCN(CC)C(=O)c1c(-c2ccccc2)c(-c2ccccc2)nn(C)c1=O	n	n	n	u	n	x
Cc1oc2ccc(O)c(CN(C)Cc3ccccc3)c2c1C(=O)Nc1cccc(C(F)(F)F)c1	5.8µM	10µM	n	u	5.2µM	x
O=C(N/N=C/c1c(F)c(F)c(F)c(F)c1F)c1ccc(Cn2cc(Br)cn2)o1	16.4µM	n	n	n	14.6µM	-97.8
COc1ccc(OC)c(CN2CCOc3ccc(C(O)c4cccnc4)cc3C2)c1 (centres undefined)	n[9.04 µM]	x	x	x	n	x

Screening results deposited in PubChem BioAssay by National Center for Advancing Translational Sciences (NCATS).
